# Reference: PubChem BioAssay (EPA / NIEHS)
# Results filed as inconclusive are left out. Activity calls are given as the source filed them. The calls were made as follows, unless noted: active = hit-call score of the fitted dose curve at least 0.9, where 1 is the maximum; inconclusive = response in the unintended direction; inactive = score below 0.9.
# Experiments:
# [1] = ACEA_ER_80hr: ACEA Biosciences xCELLigence Real-Time Cell Analysis on Estrogen Receptor Agonism for Proliferation (AID 2282667); conditions: T47D proliferation, impedance (xCELLigence), 80 h
# How it was run: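 Estrogen-driven proliferation is captured as electrode impedance in T47D cells 80 h after compound addition. Test articles ran at 8 concentrations, 1:4 dilutions from 100 uM final, in two replicate plates.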
# [2] = APR_HepG2_CellCycleArrest_24hr: Apredica 24-hour HepG2 Assay for Cell Cycle Arrest (AID 2282905; active = hit-call score of the fitted dose curve at least 0.9, where 1 is the maximum; inactive = score below 0.9;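 also: cell cycle arrest scored as ratio of 2N to 4N nuclear DNA content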); conditions: imaging, actives raise or lower the signal
# How it was run: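 Readout: Hoechst 33342 nuclear DNA content by high-content fluorescent imaging, six images/well, 20x. Human HepG2 liver cells, 24 hr compound exposure, 0.39–200 uM, final DMSO 0.5% v/v. Gain or loss fitted relative to DMSO baseline.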
# [3] = APR_HepG2_NuclearSize_24hr: Apredica 24-hour HepG2 Assay for Nuclear Size (AID 2282907; active = hit-call score of the fitted dose curve at least 0.9, where 1 is the maximum; inactive = score below 0.9); conditions: high-content imaging, actives raise or lower the signal
# How it was run: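 Read-out: nuclear diameter from Hoechst 33342 (2 ug/mL) imaging of fixed HepG2 cells, 20x, six fields/well. Compounds ran at 0.39–200 uM for 24 hr, 0.5% DMSO final. Gain or loss was fitted bidirectionally relative to the DMSO baseline.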
# [4] = APR_HepG2_CellLoss_24hr: Apredica 24-hour HepG2 Assay for Cell Loss (AID 2282908; active = hit-call score of the fitted dose curve at least 0.9, where 1 is the maximum; inactive = score below 0.9); conditions: high-content imaging
# How it was run: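 Read-out: Hoechst 33342-stained nuclei counted by automated fluorescence imaging after formaldehyde fixation and Triton permeabilization. Ten concentrations, 0.39 to 200 uM, duplicate wells, 0.5% DMSO final. Gain or loss of signal fitted relative to DMSO baseline.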
# [5] = APR_HepG2_MicrotubuleCSK_24hr: Apredica 24-hour HepG2 Assay for Microtubule CSK Stabilty (AID 2282909; active = hit-call score of the fitted dose curve at least 0.9, where 1 is the maximum; inactive = score below 0.9); conditions: HepG2 microtubule cytoskeleton imaging, actives raise or lower the signal
# How it was run: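 Read-out: alpha-tubulin immunofluorescence intensity by automated high-content imaging of fixed HepG2 cells after 24 h compound treatment. Ten concentrations, 0.39 to 200 uM, in duplicate; DMSO 0.5% v/v. Taxol positive control; DMSO-normalized bidirectional curve fitting.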
# [6] = APR_HepG2_MitoticArrest_24hr: Apredica 24-hour HepG2 Assay for Mitotic Arrest (AID 2282910; active = hit-call score of the fitted dose curve at least 0.9, where 1 is the maximum; inactive = score below 0.9); conditions: high-content imaging, actives raise or lower the signal
# How it was run: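 High-content imaging of fixed HepG2 cells labeled with Hoechst 33342 and anti-phospho-histone H3, after 24 h treatment. Ten concentrations 0.39 to 200 uM in duplicate, final DMSO 0.5%; changes fitted both directions relative to DMSO.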
# [7] = APR_HepG2_MitoMembPot_24hr: Apredica 24-hour HepG2 Assay for Mitochondrial Membrane Potential (AID 2282911; active = hit-call score of the fitted dose curve at least 0.9, where 1 is the maximum; inactive = score below 0.9); conditions: imaging, actives raise or lower the signal
# How it was run: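 Mitochondrial dye uptake (MitoTracker Red CMXRos, 250 nM, 30 min pre-fixation) in HepG2 after 24 hr compound exposure, 0.39–200 uM; ArrayScan images at 20x, activity fitted in both directions relative to DMSO.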
# [8] = APR_HepG2_MitoMass_24hr: Apredica 24-hour HepG2 Assay for Mitochondrial Mass (AID 2282912; active = hit-call score of the fitted dose curve at least 0.9, where 1 is the maximum; inactive = score below 0.9); conditions: high-content imaging, actives raise or lower the signal
# How it was run: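 HepG2, 24 hr dosing, 10 concentrations 0.39–200 uM in duplicate, DMSO 0.5% final. MitoTracker Red CMXRos 250 nM, 30 min pre-fix; 3.7% formaldehyde fix. Imaging-based fluorescence intensity; gain/loss fit vs DMSO baseline.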
# [9] = APR_HepG2_p53Act_24hr: Apredica 24-hour HepG2 Assay for p53 Activation (AID 2282913; active = hit-call score of the fitted dose curve at least 0.9, where 1 is the maximum; inactive = score below 0.9;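 also: p53 protein immunofluorescence averaged per cell in HepG2 with Hoechst nuclei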); conditions: high-content imaging, actives raise or lower the signal
# How it was run: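 Following 24 hr dosing of HepG2 at 0.39–200 uM, the cells undergo formaldehyde fixation, Triton permeabilization and multiplexed antibody labeling that includes p53 (Cy5). Signal from the imaging is referenced to DMSO solvent controls.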
# [10] = APR_HepG2_CellCycleArrest_72hr: Apredica 72-hour HepG2 Assay for Cell Cycle Arrest (AID 2282914; active = hit-call score of the fitted dose curve at least 0.9, where 1 is the maximum; inactive = score below 0.9); conditions: high-content imaging, actives raise or lower the signal
# How it was run: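 Using multiplexed high-content imaging, HepG2 nuclei stained with Hoechst 33342 (2 ug/mL) were analysed for DNA content after fixation and permeabilization. Treatment lasted 72 hr across 0.39–200 uM in duplicate with final DMSO 0.5% v/v; DMSO served as negative control.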
compound,measurement,setting,value
O=C(O)C(F)(F)C(F)(F)C(=O)O,outcome,[1],inactive
COP(=O)(O)OC,outcome,[1],inactive
C=C(C)C(=O)OCC1CO1 (configuration not stated),outcome,[1],inactive
O=C(O)C(F)(F)OC(F)(F)C(F)(F)OC(F)(F)C(=O)O,outcome,[1],inactive
O=[N+]([O-])c1cc(Cl)ccc1Cl,outcome,[1],inactive
Cc1ccc(C(=O)Cl)cc1,outcome,[1],inactive
NC(=O)C(F)(F)C(F)(F)F,AC50,[1],20.5 µM (active)
CCOC(=O)c1ccccc1C(=O)OCC,outcome,[1],inactive
same,outcome,[2],inactive
same,outcome,[3],inactive
same,outcome,[4],inactive
same,outcome,[5],inactive
same,outcome,[6],inactive
same,outcome,[7],inactive
same,outcome,[8],inactive
same,outcome,[9],inactive
same,outcome,[10],inactive
FC(F)(F)C(F)(C(F)(F)F)C(F)(F)C(F)(F)CC1CO1 (configuration not stated),outcome,[1],inactive
N#Cc1cc([N+](=O)[O-])ccc1N,outcome,[1],inactive
ClC(Cl)=C(c1ccc(Cl)cc1)c1ccccc1Cl,outcome,[1],inactive
CC(O)C#N (configuration not stated),outcome,[1],inactive
N#Cc1c(-c2ccc(Cl)cc2)[nH]c(C(F)(F)F)c1Br,outcome,[1],inactive
CCOP(=S)(S)OCC,outcome,[1],inactive
COP(=O)(CCC(=O)NCO)OC,outcome,[1],inactive
c1nc[nH]n1,outcome,[1],inactive
same,outcome,[2],inactive
same,outcome,[3],inactive
same,outcome,[4],inactive
same,outcome,[5],inactive
same,outcome,[6],inactive
same,outcome,[7],inactive
same,outcome,[8],inactive
same,outcome,[9],inactive
same,outcome,[10],inactive
Nc1ccc([N+](=O)[O-])cc1Cl,outcome,[1],inactive
Oc1ccccc1Br,outcome,[1],inactive
COC(N)=O,outcome,[1],inactive
CC(C)(C)N(NC(=O)c1ccc(Cl)cc1)C(=O)c1ccccc1,outcome,[1],inactive
CNC(=O)Oc1ccc(N(C)C)c(C)c1,outcome,[1],inactive
O=NN1CCCC1,outcome,[1],inactive
Cn1[nH]nnc1=S,outcome,[1],inactive
O=S(=O)(F)C(F)(F)C(F)(F)C(F)(F)C(F)(F)C(F)(F)C(F)(F)C(F)(F)C(F)(F)F,outcome,[1],inactive
